Source: the supplement of paper PMC4022240
± gives the standard deviation.

Columns and labels:
Test in all cases: peptide microarray binding signal (635 nm), min-max normalized on array (fraction of array maximum); higher = stronger binding
[1] = molecular target: T1, HaloTag-ATRX ADD domain (163-292)
T1 chain: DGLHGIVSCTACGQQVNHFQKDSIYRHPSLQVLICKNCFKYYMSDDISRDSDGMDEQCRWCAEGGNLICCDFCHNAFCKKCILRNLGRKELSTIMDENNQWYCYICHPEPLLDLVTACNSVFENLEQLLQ
Outline: (§1)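 For each library, binding signal was taken as the triplicate-spot mean intensity and then min-max scaled. Spots of histone 13-mer peptide–cellulose conjugates on nitrocellulose, printed in triplicate with a Cy3 tracer, were probed for 1 h at 4°C with either biotin-labelled HaloTag reader fusions (10 nM to 1 μM) and streptavidin-Alexa Fluor 647 or rabbit histone antibodies (1:10,000 to 1:2,000) and anti-rabbit Alexa 647. Readout at 635 nm came from an Axon GenePix 4000B.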

[2] = molecular target: HaloTag-ING2 PHD (mouse Ing2 200-280)
Outline: as §1

[3] = molecular target: anti-H3K4me3 antibody ab8580
Outline: as §1

[4] = molecular target: anti-H3K9me3 antibody ab8898
Outline: as §1

[5] = peptide region: H4 1-13, peptide modifications: H4K12ac, binder concentration: 1:2,000 dilution
[6] = peptide region: H4 1-13, peptide modifications: H4K12ac, binder concentration: 1:10,000 dilution
[7] = peptide region: H3 112-124, peptide modifications: H3R116me2s, binder concentration: 1:2,000 dilution
[8] = peptide region: H3 112-124, peptide modifications: H3R116me2s, binder concentration: 1:10,000 dilution
[9] = peptide region: H3 112-124, peptide modifications: H3K122me2, binder concentration: 1:2,000 dilution
[10] = peptide region: H3 112-124, peptide modifications: H3K122me2, binder concentration: 1:10,000 dilution
[11] = peptide region: H4 1-13, peptide modifications: H4R3me1, binder concentration: 1:2,000 dilution
[12] = peptide region: H4 1-13, peptide modifications: H4R3me1, binder concentration: 1:10,000 dilution
[13] = peptide region: H4 1-13, peptide modifications: H4R3me2s, binder concentration: 1:2,000 dilution
[14] = peptide region: H4 1-13, peptide modifications: H4R3me2s, binder concentration: 1:10,000 dilution
[15] = peptide region: H4 1-13, peptide modifications: H4K8ac, binder concentration: 1:2,000 dilution
[16] = peptide region: H4 1-13, peptide modifications: H4K8ac, binder concentration: 1:10,000 dilution
[17] = peptide region: H4 1-13, peptide modifications: H4K5ac, binder concentration: 1:2,000 dilution
[18] = peptide region: H4 1-13, peptide modifications: H4K5ac, binder concentration: 1:10,000 dilution
[19] = peptide region: H4 1-13, peptide modifications: H4K8ac H4K12ac, binder concentration: 1:2,000 dilution
[20] = peptide region: H4 1-13, peptide modifications: H4K8ac H4K12ac, binder concentration: 1:10,000 dilution
[21] = peptide region: H4 1-13, binder concentration: 1:2,000 dilution
[22] = peptide region: H4 1-13, binder concentration: 1:10,000 dilution
[23] = peptide region: H3 112-124, peptide modifications: H3K122ac, binder concentration: 1:2,000 dilution
[24] = peptide region: H3 112-124, peptide modifications: H3K122ac, binder concentration: 1:10,000 dilution

B1: H4 1-13 S G R G K G G K G L G Kac G (peptide)
chain: SGRGKGGKGLGKG
[1]; peptide region: H4 1-13, peptide modifications: H4K12ac, binder concentration: 50 nM
  peptide microarray binding signal: 0.00238 ± 2.8e-05
[1]; peptide region: H4 1-13, peptide modifications: H4K12ac, binder concentration: 500 nM
  peptide microarray binding signal: 0.00652 ± 0.001
[2]; peptide region: H4 1-13, peptide modifications: H4K12ac, binder concentration: 10 nM
  peptide microarray binding signal: 0.00251 ± 0.00023
[2]; peptide region: H4 1-13, peptide modifications: H4K12ac, binder concentration: 100 nM
  peptide microarray binding signal: 0.0056 ± 0.00073
[3]; [5]
  peptide microarray binding signal: 0.000302 ± 1.7e-05
[3]; [6]
  peptide microarray binding signal: 0.000799 ± 3.3e-05
[4]; [5]
  peptide microarray binding signal: 0.000121 ± 8.7e-06
[4]; [6]
  peptide microarray binding signal: 0.000577 ± 6.2e-06

B2: H3 112-124 I H A K Rme2s V T I M P K D I (peptide)
chain: IHAKRVTIMPKDI
[1]; peptide region: H3 112-124, peptide modifications: H3R116me2s, binder concentration: 50 nM
  peptide microarray binding signal: 0.00574 ± 0.00016
[1]; peptide region: H3 112-124, peptide modifications: H3R116me2s, binder concentration: 500 nM
  peptide microarray binding signal: 0.0129 ± 0.00072
[2]; peptide region: H3 112-124, peptide modifications: H3R116me2s, binder concentration: 10 nM
  peptide microarray binding signal: 0.00645 ± 0.00026
[2]; peptide region: H3 112-124, peptide modifications: H3R116me2s, binder concentration: 100 nM
  peptide microarray binding signal: 0.014 ± 0.00075
[3]; [7]
  peptide microarray binding signal: 0.00215 ± 0.00015
[3]; [8]
  peptide microarray binding signal: 0.00285 ± 0.00021
[4]; [7]
  peptide microarray binding signal: 0.00341 ± 0.00018
[4]; [8]
  peptide microarray binding signal: 0.002306 ± 2.1e-05

B3: H3 112-124 I H A K R V T I M P Kme2 D I (peptide)
chain: IHAKRVTIMPKDI
[1]; peptide region: H3 112-124, peptide modifications: H3K122me2, binder concentration: 50 nM
  peptide microarray binding signal: 0.0047 ± 8.8e-05
[1]; peptide region: H3 112-124, peptide modifications: H3K122me2, binder concentration: 500 nM
  peptide microarray binding signal: 0.0148 ± 0.00039
[2]; peptide region: H3 112-124, peptide modifications: H3K122me2, binder concentration: 10 nM
  peptide microarray binding signal: 0.00567 ± 0.00021
[2]; peptide region: H3 112-124, peptide modifications: H3K122me2, binder concentration: 100 nM
  peptide microarray binding signal: 0.0168 ± 0.0034
[3]; [9]
  peptide microarray binding signal: 0.000906 ± 6e-05
[3]; [10]
  peptide microarray binding signal: 0.000799 ± 8.3e-06
[4]; [9]
  peptide microarray binding signal: 0.00287 ± 0.00058
[4]; [10]
  peptide microarray binding signal: 0.00121 ± 2.4e-05

B4: H4 1-13 S G Rme G K G G K G L G K G (peptide)
chain: SGRGKGGKGLGKG
[1]; peptide region: H4 1-13, peptide modifications: H4R3me1, binder concentration: 50 nM
  peptide microarray binding signal: 0.00483 ± 0.00013
[1]; peptide region: H4 1-13, peptide modifications: H4R3me1, binder concentration: 500 nM
  peptide microarray binding signal: 0.00838 ± 0.0007
[2]; peptide region: H4 1-13, peptide modifications: H4R3me1, binder concentration: 10 nM
  peptide microarray binding signal: 0.00477 ± 0.00017
[2]; peptide region: H4 1-13, peptide modifications: H4R3me1, binder concentration: 100 nM
  peptide microarray binding signal: 0.0127 ± 0.0019
[3]; [11]
  peptide microarray binding signal: 0.00125 ± 0.00022
[3]; [12]
  peptide microarray binding signal: 0.0012 ± 1.2e-05
[4]; [11]
  peptide microarray binding signal: 0.000544 ± 6.8e-05
[4]; [12]
  peptide microarray binding signal: 0.00115 ± 2e-05

B5: H4 1-13 S G Rme2s G K G G K G L G K G (peptide)
chain: SGRGKGGKGLGKG
[1]; peptide region: H4 1-13, peptide modifications: H4R3me2s, binder concentration: 50 nM
  peptide microarray binding signal: 0.00304 ± 5.1e-05
[1]; peptide region: H4 1-13, peptide modifications: H4R3me2s, binder concentration: 500 nM
  peptide microarray binding signal: 0.0107 ± 0.0019
[2]; peptide region: H4 1-13, peptide modifications: H4R3me2s, binder concentration: 10 nM
  peptide microarray binding signal: 0.00161 ± 0.00016
[2]; peptide region: H4 1-13, peptide modifications: H4R3me2s, binder concentration: 100 nM
  peptide microarray binding signal: 0.00468 ± 0.0011
[3]; [13]
  peptide microarray binding signal: 0.000227 ± 2.2e-05
[3]; [14]
  peptide microarray binding signal: 0.00097 ± 4.3e-05
[4]; [13]
  peptide microarray binding signal: 0.000317 ± 3.5e-05
[4]; [14]
  peptide microarray binding signal: 0.000461

B6: H4 1-13 S G R G K G G Kac G L G K G (peptide)
chain: SGRGKGGKGLGKG
[1]; peptide region: H4 1-13, peptide modifications: H4K8ac, binder concentration: 50 nM
  peptide microarray binding signal: 0.00248 ± 2.9e-05
[1]; peptide region: H4 1-13, peptide modifications: H4K8ac, binder concentration: 500 nM
  peptide microarray binding signal: 0.00481 ± 8.5e-05
[2]; peptide region: H4 1-13, peptide modifications: H4K8ac, binder concentration: 10 nM
  peptide microarray binding signal: 0.002626 ± 1.5e-05
[2]; peptide region: H4 1-13, peptide modifications: H4K8ac, binder concentration: 100 nM
  peptide microarray binding signal: 0.00546 ± 0.00011
[3]; [15]
  peptide microarray binding signal: 0.000434 ± 1.2e-05
[3]; [16]
  peptide microarray binding signal: 0.000628 ± 6.7e-06
[4]; [15]
  peptide microarray binding signal: 9.06e-05 ± 3.5e-06
[4]; [16]
  peptide microarray binding signal: 0.000346 ± 3.8e-06

B7: H4 1-13 S G R G Kac G G K G L G K G (peptide)
chain: SGRGKGGKGLGKG
[1]; peptide region: H4 1-13, peptide modifications: H4K5ac, binder concentration: 50 nM
  peptide microarray binding signal: 0.00201 ± 2.4e-05
[1]; peptide region: H4 1-13, peptide modifications: H4K5ac, binder concentration: 500 nM
  peptide microarray binding signal: 0.00524 ± 0.00032
[2]; peptide region: H4 1-13, peptide modifications: H4K5ac, binder concentration: 10 nM
  peptide microarray binding signal: 0.00197 ± 5.8e-05
[2]; peptide region: H4 1-13, peptide modifications: H4K5ac, binder concentration: 100 nM
  peptide microarray binding signal: 0.00659 ± 0.00054
[3]; [17]
  peptide microarray binding signal: 0.000585 ± 1.1e-05
[3]; [18]
  peptide microarray binding signal: 0.000571 ± 1.1e-05
[4]; [17]
  peptide microarray binding signal: 0.000302 ± 1.2e-05
[4]; [18]
  peptide microarray binding signal: 0.000404 ± 4.4e-06

B8: H4 1-13 S G R G K G G Kac G L G Kac G (peptide)
chain: SGRGKGGKGLGKG
[1]; peptide region: H4 1-13, peptide modifications: H4K8ac H4K12ac, binder concentration: 50 nM
  peptide microarray binding signal: 0.00188 ± 7.5e-05
[1]; peptide region: H4 1-13, peptide modifications: H4K8ac H4K12ac, binder concentration: 500 nM
  peptide microarray binding signal: 0.00533 ± 0.00034
[2]; peptide region: H4 1-13, peptide modifications: H4K8ac H4K12ac, binder concentration: 10 nM
  peptide microarray binding signal: 0.00179 ± 0.0001
[2]; peptide region: H4 1-13, peptide modifications: H4K8ac H4K12ac, binder concentration: 100 nM
  peptide microarray binding signal: 0.00255 ± 6.4e-05
[3]; [19]
  peptide microarray binding signal: 0.00017 ± 6.4e-06
[3]; [20]
  peptide microarray binding signal: 0.000799 ± 1.7e-05
[4]; [19]
  peptide microarray binding signal: 0.000438 ± 8.5e-06
[4]; [20]
  peptide microarray binding signal: 0.000577 ± 1.2e-05

B9: H4 1-13 S G R G K G G K G L G K G (peptide)
chain: SGRGKGGKGLGKG
[1]; peptide region: H4 1-13, binder concentration: 50 nM
  peptide microarray binding signal: 0.00834 ± 0.00028
[1]; peptide region: H4 1-13, binder concentration: 500 nM
  peptide microarray binding signal: 0.018 ± 0.0011
[2]; peptide region: H4 1-13, binder concentration: 10 nM
  peptide microarray binding signal: 0.0037 ± 0.00019
[2]; peptide region: H4 1-13, binder concentration: 100 nM
  peptide microarray binding signal: 0.00928 ± 0.00099
[3]; [21]
  peptide microarray binding signal: 0.000189 ± 2e-06
[3]; [22]
  peptide microarray binding signal: 0.00417 ± 0.00056
[4]; [21]
  peptide microarray binding signal: 0.00211 ± 0.00074
[4]; [22]
  peptide microarray binding signal: 0.00306 ± 0.00014

B10: H3 112-124 I H A K R V T I M P Kac D I (peptide)
chain: IHAKRVTIMPKDI
[1]; peptide region: H3 112-124, peptide modifications: H3K122ac, binder concentration: 50 nM
  peptide microarray binding signal: 0.002508 ± 1.9e-05
[1]; peptide region: H3 112-124, peptide modifications: H3K122ac, binder concentration: 500 nM
  peptide microarray binding signal: 0.00729 ± 0.0012
[2]; peptide region: H3 112-124, peptide modifications: H3K122ac, binder concentration: 10 nM
  peptide microarray binding signal: 0.00328 ± 0.00025
[2]; peptide region: H3 112-124, peptide modifications: H3K122ac, binder concentration: 100 nM
  peptide microarray binding signal: 0.00475 ± 0.0007
[3]; [23]
  peptide microarray binding signal: 0.00113 ± 0.00025
[3]; [24]
  peptide microarray binding signal: 0.00137 ± 0.00013
[4]; [23]
  peptide microarray binding signal: 0.000483 ± 2.4e-05
[4]; [24]
  peptide microarray binding signal: 0.000692 ± 7.3e-06
